# From the supplement of paper PMC9694430
# Assays:
# Test in all cases: thermal shift delta Tm vs DMSO control; higher = stronger stabilization (binding)
# Details in all cases: 12.5 µM; protein concentration 2 µM
# [1] = test system: LOC_OS02G45750-cb003
# Method in brief: (§1)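 Rice kinase domain constructs, made in E. coli and purified, were placed in 96-well plates at 2 μM in 19.5 μl of 100 mM potassium phosphate pH 7.5, 150 mM NaCl, 10% glycerol and 5 × SYPRO Orange, with compound in DMSO. A temperature ramp from 25°C to 95°C at 0.05°C/s was used for differential scanning fluorimetry. The melting temperature shift is a triplicate mean compared with DMSO-only protein, derived from Boltzmann fits.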
# [2] = test system: LOC_OS02G54510-cb004
# Method in brief: as §1
# [3] = test system: LOC_OS03G04050-cb001
# Method in brief: as §1
# [4] = test system: LOC_OS03G12390-cb001
# Method in brief: as §1
# [5] = test system: LOC_OS03G27990-cb004
# Method in brief: as §1
# [6] = test system: LOC_OS03G50450-cb001
# Method in brief: as §1
# [7] = test system: LOC_OS03G50810-cb003
# Method in brief: as §1
# [8] = test system: LOC_OS04G35114-cb001
# Method in brief: as §1
# [9] = test system: T1, LOC_OS04G38480-cb003
# T1 sequence (whole entry): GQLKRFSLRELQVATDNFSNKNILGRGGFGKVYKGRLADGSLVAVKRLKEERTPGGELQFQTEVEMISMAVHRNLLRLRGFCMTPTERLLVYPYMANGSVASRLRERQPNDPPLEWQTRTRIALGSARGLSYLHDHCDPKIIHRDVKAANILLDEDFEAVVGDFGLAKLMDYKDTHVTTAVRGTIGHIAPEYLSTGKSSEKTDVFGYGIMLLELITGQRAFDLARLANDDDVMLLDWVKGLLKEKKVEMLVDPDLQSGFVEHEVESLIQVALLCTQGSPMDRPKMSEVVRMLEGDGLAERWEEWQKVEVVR
# Method in brief: as §1
# [10] = test system: T2, LOC_OS04G41100-cb001
# T2 sequence (whole entry): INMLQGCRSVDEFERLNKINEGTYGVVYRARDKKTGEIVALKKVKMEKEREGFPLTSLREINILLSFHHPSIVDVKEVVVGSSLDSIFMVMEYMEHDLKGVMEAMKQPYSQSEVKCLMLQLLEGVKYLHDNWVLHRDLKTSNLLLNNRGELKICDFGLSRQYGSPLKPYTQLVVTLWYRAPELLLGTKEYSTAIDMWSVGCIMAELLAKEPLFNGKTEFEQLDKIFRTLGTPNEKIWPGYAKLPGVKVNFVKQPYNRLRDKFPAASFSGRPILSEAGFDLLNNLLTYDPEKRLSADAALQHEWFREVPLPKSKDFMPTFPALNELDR
# Method in brief: as §1
# [11] = test system: LOC_OS04G57630-cb004
# Method in brief: as §1
# [12] = test system: LOC_OS05G07850-cb002
# Method in brief: as §1
# [13] = test system: LOC_OS05G16824-cb004
# Method in brief: as §1
# [14] = test system: LOC_OS05G28520-cb001
# Method in brief: as §1
# [15] = test system: LOC_OS05G30820-cb001
# Method in brief: as §1
# [16] = test system: LOC_OS05G43570-cb004
# Method in brief: as §1
# [17] = test system: LOC_OS06G16330-cb003
# Sequence of LOC_OS06G16330-cb003 (as listed by the source): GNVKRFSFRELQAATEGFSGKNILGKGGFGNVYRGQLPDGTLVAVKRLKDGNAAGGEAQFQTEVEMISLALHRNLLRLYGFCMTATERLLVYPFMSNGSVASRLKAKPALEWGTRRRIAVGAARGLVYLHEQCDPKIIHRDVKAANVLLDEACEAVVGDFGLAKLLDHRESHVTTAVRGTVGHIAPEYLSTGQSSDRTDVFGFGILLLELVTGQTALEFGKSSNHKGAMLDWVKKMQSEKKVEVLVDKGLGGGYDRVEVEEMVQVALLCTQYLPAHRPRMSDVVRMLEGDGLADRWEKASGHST
# Method in brief: as §1
# [18] = test system: T3, LOC_OS06G22820-cb001
# T3 sequence (whole entry): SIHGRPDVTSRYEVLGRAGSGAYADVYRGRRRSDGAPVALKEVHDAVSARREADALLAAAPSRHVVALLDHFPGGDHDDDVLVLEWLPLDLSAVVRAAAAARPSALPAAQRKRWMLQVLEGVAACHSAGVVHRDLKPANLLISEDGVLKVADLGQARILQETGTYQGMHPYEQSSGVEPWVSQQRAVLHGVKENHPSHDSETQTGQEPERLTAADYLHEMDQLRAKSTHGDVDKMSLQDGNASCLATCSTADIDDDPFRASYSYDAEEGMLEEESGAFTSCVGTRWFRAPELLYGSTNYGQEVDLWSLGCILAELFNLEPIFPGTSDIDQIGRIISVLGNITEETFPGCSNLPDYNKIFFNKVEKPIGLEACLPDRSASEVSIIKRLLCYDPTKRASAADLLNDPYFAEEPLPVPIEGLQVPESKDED
# Method in brief: as §1
# [19] = test system: LOC_OS07G06570-cb004
# Method in brief: as §1
# [20] = test system: LOC_OS07G07230-cb001
# Method in brief: as §1
# 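Also: purified Escherichia coli-expressed rice kinase domain construct.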
SMILES,thermal shift delta Tm [1] [°C],thermal shift delta Tm [2] [°C],thermal shift delta Tm [3] [°C],thermal shift delta Tm [4] [°C],thermal shift delta Tm [5] [°C],thermal shift delta Tm [6] [°C],thermal shift delta Tm [7] [°C],thermal shift delta Tm [8] [°C],thermal shift delta Tm [9] [°C],thermal shift delta Tm [10] [°C],thermal shift delta Tm [11] [°C],thermal shift delta Tm [12] [°C],thermal shift delta Tm [13] [°C],thermal shift delta Tm [14] [°C],thermal shift delta Tm [15] [°C],thermal shift delta Tm [16] [°C],thermal shift delta Tm [17] [°C],thermal shift delta Tm [18] [°C],thermal shift delta Tm [19] [°C],thermal shift delta Tm [20] [°C]
C=C(C)[C@@H]1CC[C@]2(C)CC[C@]3(C)[C@H](CC[C@@H]4[C@@]5(C)CC[C@H](O)C(C)(C)[C@@H]5CC[C@]43C)[C@@H]12 [Lupeol],1.07,0.49,0.67,0.01,0.18,0.36,0.4,1.24,3.02,0.47,0.77,0.82,1.84,0.13,0.38,0.49,-2.09,0.12,1.26,0.62
CS(=O)(=O)CCNCc1ccc(-c2ccc3ncnc(Nc4ccc(OCc5cccc(F)c5)c(Cl)c4)c3c2)o1 [Lapatinib],0.06,-0.31,0.53,1.17,0.47,1.2,1.16,2.03,3.11,0.92,0.95,5.03,-0.92,0.22,0.61,1.4,0.59,1.74,2.3,-0.12
COc1cc(-c2cc(-c3ccc(N4CCNCC4)cc3)cnc2C)cc(OC)c1OC,2.4,0.19,0.41,-0.01,0.29,0.65,0.51,2.27,1.94,0.29,0.42,3.83,0.31,0.5,0.25,0.17,2.03,0.21,0.35,0.01
Oc1ccc(Nc2nc(-c3ccc(Cl)cc3)cs2)cc1,0.87,-1.06,1.13,1.19,1.07,1.19,1.34,2.45,-1.18,0.69,0.01,3.59,-0.03,0.45,1.05,-0.07,0.92,0.79,-0.41,0.38
Oc1cccc(-c2nc(N3CCOCC3)c3oc4ncccc4c3n2)c1,-0.07,-0.06,0.32,0.43,0.03,0.47,0.16,0.22,1.17,0.89,-0.25,0.47,1.57,0.51,0.49,0.69,0.07,0.82,1.15,0.33
Cc1cnc(NC(=O)Nc2cc(Br)c(C)cc2OC[C@@H]2CNCCO2)cn1,2.48,0.18,0.38,0.98,0.74,0.51,2.11,1.71,0.59,0.37,0.36,3.74,5.41,0.03,0.41,0.24,0.75,0.22,0.46,0.19
O=c1cc(N2CCOCC2)oc2c1ccc1ccccc12,0.57,0.45,0.58,1.07,0.27,0.43,0.29,0.64,2.01,0.31,0.45,0.96,1.86,0.42,0.43,0.67,-3.55,0.23,0.63,0.36
CC1(COc2ccc3c(c2)ncn3-c2ccc3cccc(N4CCC(N)CC4)c3n2)COC1,16.4,0.52,0.13,1.74,7.81,0.06,8.62,9.74,3.29,0.23,5.42,16.1,11.8,0.28,1.67,0.2,7.62,0.26,0.43,-0.34
COc1cc(OC)cc(-c2cc3cnc(N)nc3nc2NC(=O)NC(C)(C)C)c1,0.88,0.19,0.34,0.31,0.16,0.18,0.24,0,0.52,0.39,0.07,1.66,-1.45,-0.04,0.11,0.05,-0.44,0.29,1.06,1
O=C(NCc1cccc(O)c1)Nc1nc(-c2ccncc2)cs1,-1.72,0.56,1.15,0.54,1.06,0.51,0.05,1.65,0.86,0.95,1.08,3.27,-3.55,0.81,0.5,1.02,0.47,0.43,1.09,0.35
COc1cc2ncnc(Nc3ccc(Cl)cc3F)c2cc1OC,2.84,0.95,0.25,2.87,0.55,0.36,1.2,7.37,1.81,0.5,0.21,10.1,2.13,0.86,0.51,0.29,4.29,0.69,1.37,-0.11
CCOC(=O)c1cnc2ccc(-c3cncc(NS(=O)(=O)c4ccccc4)c3)cn12,1.34,0.07,0.25,0.45,0.16,0.7,0.65,1.78,1.81,0.65,0.28,3.75,1.63,0.65,0.47,0.51,2.32,0.38,0.45,0.1
